The results in this text go back to PubChem BioAssay (EPA / NIEHS).

A structure can be active in one record and inactive in another. The source made the active and inactive calls. Rule for the calls: active = hit-call score of the fitted dose curve at least 0.9, where 1 is the maximum; inactive = score below 0.9.

As a reminder, the AC50 is the concentration at which the activity in the assay is half-maximal.

Read-out in the first experiment: not listed separately
In words: BSK_hDFCGF_Proliferation: Cell Proliferation Assessment in the BioMAP Diversity Plus: hDFCGF Assay (AID 2283059).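 Note: curves fitted for both rise and fall of signal versus DMSO baseline.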 Conditions: primary human foreskin fibroblasts. The gist of the method:
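This proliferation readout used SRB total-protein staining of human foreskin fibroblasts […], normalized to DMSO with bidirectional curve fitting.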
Consider `CC(C)CC(C)O` (stereo unspecified), for which the result was inactive.
`CCN(CC)C(=S)SSC(=S)N(CC)CC`: the AC50 was 1.41 µM (active).
For the compound `FC(F)C(F)(F)COCC1CO1` (stereo unspecified), the result was inactive.
On the same count and under the same terms, the entry for `OCCC(F)(F)C(F)(F)C(F)(F)C(F)(F)F` is “inactive”.
With `CCCCN1C(=O)[C@@H]([C@H](O)C2CCCCC2)NC(=O)C12CCN(Cc1ccc(Oc3ccc(C(=O)O)cc3)cc1)CC2`, the AC50 is 20 µM (active).
Turning to `NC(=O)N1c2ccccc2C=Cc2ccccc21`, the result was inactive.
For the compound `CC(C)c1nnc2ccc(-c3ocnc3-c3cc(F)ccc3F)cn12`, the concentration at half-maximal activity (AC50) is 5.62 µM (active).
Turning to `O=S(=O)(O)CCC(F)(F)C(F)(F)C(F)(F)C(F)(F)C(F)(F)C(F)(F)F`, the outcome was inactive.
Take `FC(F)=C(F)C(F)(F)C(F)(F)C(F)(F)C(F)(F)C(F)(F)C(F)(F)F`: the outcome was inactive.
As to `Cc1ccc(S(=O)(=O)NC(=O)NN2CCCCCC2)cc1`, the result was inactive.
Same read-out and setting: as for `NC(N)=O`, the entry is “inactive”; as for `CC[C@H](C)C(=O)O[C@H]1C[C@H](O)C=C2C=C[C@H](C)[C@H](CC[C@@H](O)C[C@@H](O)CC(=O)O)[C@H]21`, “inactive”.
On to `CCCCCCCCN(C)C`, for which the outcome was inactive.
For `FC(F)(F)C(F)(F)C(F)(F)C(F)(F)C(F)(F)C(F)(F)I`, the AC50 was 50.7 µM (active) and the result was inactive.
`O=S(=O)(O)c1ccc(N=Nc2c(O)ccc3cc(S(=O)(=O)O)ccc23)cc1`: the outcome was inactive.
Same read-out and setting: as for `CCCCCCOC(=O)CC(CC(=O)OCCCCCC)(OC(=O)CCC)C(=O)OCCCCCC`, the entry is “inactive”; as for `c1ccc2ncccc2c1`, “inactive”; as for `OC[C@H]1O[C@@](CO)(O[C@H]2O[C@H](CO)[C@@H](O)[C@H](O)[C@H]2O)[C@@H](O)[C@@H]1O`, “inactive”.
Still for that read-out and setting: as for `C[C@@H](Oc1ccc(CNC(=O)c2cccnc2Oc2ccc3c(c2)OCO3)c(F)c1)C(=O)O`, the entry is “inactive”.
As to `Nc1ccn([C@@H]2O[C@H](CO)[C@@H](O)[C@@H]2O)c(=O)n1`, the AC50 is 0.615 µM (active).
For the compound `CCCCCCCCCCCCCCCCOS(=O)(=O)O`, the half-maximal activity concentration (AC50) was 5.25 µM (active).
Regarding `CC(C)CCCCCCOC(=O)C1CCCCC1C(=O)OCCCCCCC(C)C` (stereo unspecified), the outcome was inactive.
The same measure, in the same setting: as for `O=C(O)[C@H](O)[C@@H](O)C(=O)O`, the entry is “inactive”.
Still for that read-out and setting: as for `O=c1[nH]cnc2c1ncn2[C@H]1CC[C@@H](CO)O1`, the entry is “inactive”.
Regarding `OCC(CO)(CO)CO`, the outcome was inactive.
Same read-out and setting: as for `O=C(O)c1cccc(C(=O)O)c1`, the entry is “inactive”; as for `OC[C@H]1O[C@@H]2O[C@H]3[C@H](O)[C@@H](O)[C@@H](O[C@H]4[C@H](O)[C@@H](O)[C@@H](O[C@H]5[C@H](O)[C@@H](O)[C@@H](O[C@H]6[C@H](O)[C@@H](O)[C@@H](O[C@H]7[C@H](O)[C@@H](O)[C@@H](O[C@H]1[C@H](O)[C@H]2O)O[C@@H]7CO)O[C@@H]6CO)O[C@@H]5CO)O[C@@H]4CO)O[C@@H]3CO`, “inactive”.
Still for that read-out and setting: the entry for `CCOC(N)=O` is “inactive”.

Read-out in a further experiment: Macrophage colony-stimulating factor (MCSF), CSF1 (gene 1435)
In words: BSK_hDFCGF_MCSF: BioMAP Diversity Plus: hDFCGF Assay for Macrophage colony-stimulating factor (MCSF) Biomarker Activity (AID 2283060). Conditions: primary human foreskin fibroblasts; actives raise or lower the signal. The procedure, abridged: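 M-CSF levels read by ELISA at 24 h post-dosing in human skin fibroblasts. Parallel cultures stained with SRB assessed cytotoxicity at the same time point; response fitted in both directions against the DMSO baseline.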
Turning to `CCCCN1C(=O)[C@@H]([C@H](O)C2CCCCC2)NC(=O)C12CCN(Cc1ccc(Oc3ccc(C(=O)O)cc3)cc1)CC2`, the outcome was inactive.
In the case of `CC(C)c1nnc2ccc(-c3ocnc3-c3cc(F)ccc3F)cn12`, the outcome was inactive.
Still for that read-out and setting: as for `O=S(=O)(O)c1ccc(N=Nc2c(O)ccc3cc(S(=O)(=O)O)ccc23)cc1`, the entry is “inactive”; as for `Nc1ccn([C@@H]2O[C@H](CO)[C@@H](O)[C@@H]2O)c(=O)n1`, “inactive”; as for `CC(C)CCCCCCOC(=O)C1CCCCC1C(=O)OCCCCCCC(C)C` (stereo unspecified), “inactive”.
The same measure, in the same setting: as for `O=C(O)c1cccc(C(=O)O)c1`, the entry is “inactive”; as for `OC[C@H]1O[C@@H]2O[C@H]3[C@H](O)[C@@H](O)[C@@H](O[C@H]4[C@H](O)[C@@H](O)[C@@H](O[C@H]5[C@H](O)[C@@H](O)[C@@H](O[C@H]6[C@H](O)[C@@H](O)[C@@H](O[C@H]7[C@H](O)[C@@H](O)[C@@H](O[C@H]1[C@H](O)[C@H]2O)O[C@@H]7CO)O[C@@H]6CO)O[C@@H]5CO)O[C@@H]4CO)O[C@@H]3CO`, “inactive”; as for `CCOC(N)=O`, “inactive”.

Read-out in a further experiment: not listed separately
In words: BSK_hDFCGF_SRB: Viability Assessment in the BioMAP Diversity Plus: hDFCGF Assay (AID 2283061).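 Note: cells exposed to compound for 24 h before the read.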 Conditions: primary human foreskin fibroblasts. The procedure, abridged: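 Viability was read as total protein: after 10% TCA fixation, wells were stained with 0.1% sulforhodamine B and read at 560 nm. Primary human foreskin fibroblasts were dosed for 24 h, with bidirectional fitting versus DMSO.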
In the case of `CC(C)CC(C)O` (stereo unspecified), the result was inactive.
Take `CCN(CC)C(=S)SSC(=S)N(CC)CC`: the half-maximal activity concentration (AC50) was 4.75 µM (active).
Take `FC(F)C(F)(F)COCC1CO1` (stereo unspecified): the outcome was inactive.
Same read-out and setting: as for `OCCC(F)(F)C(F)(F)C(F)(F)C(F)(F)F`, the entry is “inactive”.
For `CCCCN1C(=O)[C@@H]([C@H](O)C2CCCCC2)NC(=O)C12CCN(Cc1ccc(Oc3ccc(C(=O)O)cc3)cc1)CC2`, the AC50 is 20 µM (active).
In the case of `NC(=O)N1c2ccccc2C=Cc2ccccc21`, the result was inactive.
The same measure, in the same setting: the entry for `CC(C)c1nnc2ccc(-c3ocnc3-c3cc(F)ccc3F)cn12` is “inactive”.
For the compound `O=S(=O)(O)CCC(F)(F)C(F)(F)C(F)(F)C(F)(F)C(F)(F)C(F)(F)F`, the AC50 was 8.85 µM (active) and the result was inactive.
Turning to `FC(F)=C(F)C(F)(F)C(F)(F)C(F)(F)C(F)(F)C(F)(F)C(F)(F)F`, the outcome was inactive.
On the same count and under the same terms, the entry for `Cc1ccc(S(=O)(=O)NC(=O)NN2CCCCCC2)cc1` is “inactive”; for `NC(N)=O` it is “inactive”.
Still for that read-out and setting: the entry for `CC[C@H](C)C(=O)O[C@H]1C[C@H](O)C=C2C=C[C@H](C)[C@H](CC[C@@H](O)C[C@@H](O)CC(=O)O)[C@H]21` is “inactive”.
On the same count and under the same terms, the entry for `CCCCCCCCN(C)C` is “inactive”; for `FC(F)(F)C(F)(F)C(F)(F)C(F)(F)C(F)(F)C(F)(F)I` it is “inactive”; for `O=S(=O)(O)c1ccc(N=Nc2c(O)ccc3cc(S(=O)(=O)O)ccc23)cc1` it is “inactive”.
In the case of `CCCCCCOC(=O)CC(CC(=O)OCCCCCC)(OC(=O)CCC)C(=O)OCCCCCC`, the result was inactive.
The same measure, in the same setting: the entry for `c1ccc2ncccc2c1` is “inactive”; for `OC[C@H]1O[C@@](CO)(O[C@H]2O[C@H](CO)[C@@H](O)[C@H](O)[C@H]2O)[C@@H](O)[C@@H]1O` it is “inactive”; for `C[C@@H](Oc1ccc(CNC(=O)c2cccnc2Oc2ccc3c(c2)OCO3)c(F)c1)C(=O)O` it is “inactive”.
`Nc1ccn([C@@H]2O[C@H](CO)[C@@H](O)[C@@H]2O)c(=O)n1`: the outcome was inactive.
In the case of `CCCCCCCCCCCCCCCCOS(=O)(=O)O`, the concentration at half-maximal activity (AC50) was 13.7 µM (active).
As to `CC(C)CCCCCCOC(=O)C1CCCCC1C(=O)OCCCCCCC(C)C` (stereo unspecified), the result was inactive.
Still for that read-out and setting: the entry for `O=C(O)[C@H](O)[C@@H](O)C(=O)O` is “inactive”; for `O=c1[nH]cnc2c1ncn2[C@H]1CC[C@@H](CO)O1` it is “inactive”; for `OCC(CO)(CO)CO` it is “inactive”.
As for `O=C(O)c1cccc(C(=O)O)c1`, the result was inactive.
Take `OC[C@H]1O[C@@H]2O[C@H]3[C@H](O)[C@@H](O)[C@@H](O[C@H]4[C@H](O)[C@@H](O)[C@@H](O[C@H]5[C@H](O)[C@@H](O)[C@@H](O[C@H]6[C@H](O)[C@@H](O)[C@@H](O[C@H]7[C@H](O)[C@@H](O)[C@@H](O[C@H]1[C@H](O)[C@H]2O)O[C@@H]7CO)O[C@@H]6CO)O[C@@H]5CO)O[C@@H]4CO)O[C@@H]3CO`: the outcome was inactive.
As to `CCOC(N)=O`, the outcome was inactive.
